Inconclusive results are not listed. Where a call stands in place of a potency, no number is given. Active and inactive are the calls of the source. Calls come from the whole dose curve; as a rule, active = well fitted curve in the direction sought with a large enough effect; inconclusive = small, poorly fitted or top-dose-only effect, or another doubt; inactive = no such curve, though single readings can be large; an effect the other way counts as inactive or inconclusive.
Assay: P-glycoprotein substrates identified in KB-3-1 adenocarcinoma cell line, qHTS therapeutic library screen (AID 1346986); note: nearly all actives have a fitted effect of over 60% in size
Conditions: KB-3-1 parental cells viability, CellTiter-Glo, 72 h; series mostly up to 44.5 µM
Procedure, shortened: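 Cells seeded 500/well in DMEM/10% FCS; compounds pinned in dose-response; 72 h incubation; CellTiter-Glo added, 5 min, luminescence. KB-8-5-11 run ±tariquidar to test reversal of P-gp resistance.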

Structure (SMILES) | Potency
Cc1ccc(-c2c(-c3nn(C)c4ncnc(N5CCC(N6CCCCC6)C5)c34)cnn2C)cc1 (stereo not given) | inactive
CC(=O)OC/C(=C/C(=O)O)CC[C@@H]1C(CO)=CC[C@@H]2C(C)(C)CCC[C@@]12C | inactive
COc1cc2c(cc1O)CC(O)(CO)C(CO)C2c1ccc(OC2OC(CO)C(O)C(O)C2O)c(OC)c1 (stereo not given) | inactive
CC1(C)OC(=O)CC(O)C2(C)C1CC(=O)C1(C)C2C(O)CC2(C)C(c3ccoc3)OC(=O)C3OC321 (stereo not given) | inactive
COC(=O)C1=CO[C@@H](O[C@@H]2O[C@H](CO[C@@H]3O[C@H](CO)[C@@H](O)[C@H](O)[C@H]3O)[C@@H](O)[C@H](O)[C@H]2O)[C@@H]2C(CO)=CC[C@H]12 | inactive
CC(CC(C)O[C@@H]1O[C@H](CO)[C@@H](O)[C@H](O)[C@H]1O)OC(=O)/C=C/c1ccc(O)cc1 (stereo not given in full) | inactive
CC(=O)/C=C/C1(O)C(C)CC(O[C@@H]2O[C@H](CO)[C@@H](O)[C@H](O)[C@H]2O)CC1(C)C (stereo not given in full) | inactive
COC(=O)C1=CO[C@@H](O[C@@H]2O[C@H](CO)[C@@H](O)[C@H](O)[C@H]2O)[C@@H]2C(CO)=CC[C@H]12 | inactive
CC1(C)CC[C@]2(C(=O)O[C@@H]3O[C@H](CO)[C@@H](O)[C@H](O)[C@H]3O)CC[C@]3(C)C(=CCC4[C@@]5(C)C[C@@H](O)[C@H](O)[C@@](C)(CO)C5[C@H](O)C[C@]43C)C2[C@@H]1O (stereo not given in full) | inactive
Cc1nnc(-c2ccc3occ(-c4ccc(S(C)=O)cc4)c3c2)o1 (stereo not given) | inactive
C/C=C/C=C/C=C/C(=O)N(C)C(C(=O)NC(C)C(=O)N1CCCC1C(N)=O)C(C)C (stereo not given) | inactive
CC(O)C1NC(=O)C2CCCN2C1=O (stereo not given) | inactive
C=C1CC[C@H]2[C@@](C)(CCC(OC3OC(CO)C(O)C(O)C3O)[C@@]2(C)CO)C1C(=O)CC1=CCOC1=O (stereo not given in full) | inactive
C=C(CC/C=C(\C)C(=O)O)C1(O)CC=C(C)CC1 (stereo not given) | inactive
COC(=O)C1=COC(OC2OC(CO)C(O)C(O)C2O)C2C(COC(=O)/C=C/c3ccc(O)c(O)c3)C(O)C(O)C12 (stereo not given) | inactive
CC(C)=CCC(O)[C@](C)(O)C1[C@H](O)C[C@@]2(C)C3CC=C4C(C[C@H](O)[C@@H](O[C@@H]5O[C@H](CO)[C@@H](O)[C@H](O)[C@H]5O)C4(C)C)[C@]3(C)C(=O)C[C@]12C (stereo not given in full) | inactive
COC(=O)C1(C)CCCC2(C)c3ccc(C(C)C)cc3C(O)C(O)C12 (stereo not given) | inactive
N#CN1CCC[C@@H](n2nc(-c3ccc(Oc4ccc(F)cc4F)cc3)c(C(N)=O)c2N)C1 | inactive
CC1(C)[C@H]2C[C@H](C/C=C\CCCC(=O)O)[C@@H](NC(=O)c3csc4ccc(O)cc34)[C@@H]1C2 | inactive
COC(=O)C(CC1CCCC1)c1ccc(S(C)(=O)=O)cc1 (stereo not given) | inactive
C[C@@H]1O[C@@H](O[C@@H]2\C=C/C=C\C=C/C=C\C[C@H](C)OC(=O)/C=C\[C@H]3O[C@@H]3C[C@H](O)C[C@]3(O)C[C@@H](O)[C@@H](C(=O)O)[C@H](C2)O3)[C@H](O)[C@H](N)[C@@H]1O | inactive
O=C(O)CCc1c(C(=O)O)[nH]c2cc(Cl)cc(Cl)c12 | inactive
COc1cc(C2CC(=O)Nc3c2cc(Br)c2ccccc32)cc(OC)c1OC (stereo not given) | inactive

Assay: P-glycoprotein substrates identified in KB-8-5-11 adenocarcinoma cell line, qHTS therapeutic library screen (AID 1346987); note: nearly all actives have a fitted effect of over 65% in size
Conditions: KB-8-5-11 (P-gp overexpressing) viability, CellTiter-Glo, 72 h; series mostly up to 44.5 µM
Procedure, shortened: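 KB-8-5-11, a colchicine-selected P-gp-overexpressing KB-3-1 subline, was grown without colchicine for the assay. Cells were seeded at 500 cells/well, dosed in concentration-response and incubated 72 h at 37 degree C, 5% CO2. Viability was read by CellTiter-Glo luminescence.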

Structure (SMILES) | Potency
CN(C)CC(c1ccc(O)cc1)C1(O)CCCCC1 (stereo not given) | inactive
CC(=O)NC(C(=O)OC1CCC(C)(C)C2CC=C3C(=O)OCC3C12C)C(C)C (stereo not given) | inactive
C=CC1(C)CC2CCC3C(C)(C(=O)O)CCCC3(C)C2=CC1=O (stereo not given) | inactive
N=C(N)c1ccc2nc(-c3cc(CC(=O)NC(CC(=O)O)C(=O)O)cc(-c4cc(S(N)(=O)=O)ccc4O)c3O)[nH]c2c1 (stereo not given) | inactive
CC1CC=C2C1CC1(O)C(=O)CC2(C)C1(C)CO (stereo not given) | inactive
CC(C)NC(=O)c1ccc(C#Cc2ccncc2)cn1 | inactive
CC(=O)OC/C(=C/C(=O)O)CC[C@@H]1C(CO)=CC[C@@H]2C(C)(C)CCC[C@@]12C | inactive
COc1cc2c(cc1O)CC(O)(CO)C(CO)C2c1ccc(OC2OC(CO)C(O)C(O)C2O)c(OC)c1 (stereo not given) | inactive
COC(=O)C1=CO[C@@H](O[C@@H]2O[C@H](CO[C@@H]3O[C@H](CO)[C@@H](O)[C@H](O)[C@H]3O)[C@@H](O)[C@H](O)[C@H]2O)[C@@H]2C(CO)=CC[C@H]12 | inactive
CC(CC(C)O[C@@H]1O[C@H](CO)[C@@H](O)[C@H](O)[C@H]1O)OC(=O)/C=C/c1ccc(O)cc1 (stereo not given in full) | inactive
COC(=O)C1=CO[C@@H](O[C@@H]2O[C@H](CO)[C@@H](O)[C@H](O)[C@H]2O)[C@@H]2C(CO)=CC[C@H]12 | inactive
CC1(C)CC[C@]2(C(=O)O[C@@H]3O[C@H](CO)[C@@H](O)[C@H](O)[C@H]3O)CC[C@]3(C)C(=CCC4[C@@]5(C)C[C@@H](O)[C@H](O)[C@@](C)(CO)C5[C@H](O)C[C@]43C)C2[C@@H]1O (stereo not given in full) | inactive
C/C=C/C=C/C=C/C(=O)N(C)C(C(=O)NC(C)C(=O)N1CCCC1C(N)=O)C(C)C (stereo not given) | inactive
CC(O)C1NC(=O)C2CCCN2C1=O (stereo not given) | inactive
C=C(CC/C=C(\C)C(=O)O)C1(O)CC=C(C)CC1 (stereo not given) | inactive
COC(=O)C(CC1CCCC1)c1ccc(S(C)(=O)=O)cc1 (stereo not given) | inactive
C[C@@H]1O[C@@H](O[C@@H]2\C=C/C=C\C=C/C=C\C[C@H](C)OC(=O)/C=C\[C@H]3O[C@@H]3C[C@H](O)C[C@]3(O)C[C@@H](O)[C@@H](C(=O)O)[C@H](C2)O3)[C@H](O)[C@H](N)[C@@H]1O | inactive

Source: PubChem BioAssay (NCATS)
